Screening results as filed in PubChem.
ANO1 activ = TMEM16A chloride channel activators or potentiators, primary screen, cell-based, HTS; B-score at 10 µM; HEK293 TMEM16A/YFP-H148Q/I152L, iodide quench fluorescence; active compounds read low; AID 623877, 2012; Anoctamin-1 (Mus musculus), Q8BHY3; 0.3% of 340,000 active;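 active = fluorescence-ratio B-score plate-corrected deviation score at least 3 library SD below zero, with starting fluorescence score within 5 deviations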;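 note: channel opened by trigger with iodide after compound preincubation; score built on the fluorescence ratio of max minus min over baseline; more negative score means more quench and so TMEM16A activation or potentiation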
CRFR2-BP ag = agonists of CRF-BP/CRF-R2 complex, primary screen, cell-based, HEK293, calcium dye fluorescence, uHTS | AID 588473, 2011 | activation, % at 13.2 µM | 0.46% of 350,000 active | calcium dye fluorescence (FLIPR); percent of saturating CRF peptide response | CRF-binding protein / CRF receptor 2 complex (human);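 active = activation of at least 50%, plus an integration ratio under a set limit after plate pattern correction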;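 note: plate controls were neutral control wells without compound for no effect and CRF at EC100 for full effect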
RTF Ca sens act = cardiac RTF calcium sensitivity activators, primary screen, biochemical, IANBD-TnC fluorescence, EC20 calcium | IANBD-labeled TnC RTF fluorescence at EC20 calcium; 0% EC20 calcium, 100% full calcium | 0.24% of 340,000 active | Troponin I, cardiac muscle (Homo sapiens) + Troponin T, cardiac muscle (Homo sapiens) + … | activation, % at 7.2 µM;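 active = activation above the mean over all tested compounds plus 3 SD, cut at about 30% in these data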;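 note: rise in fluorescence read as greater calcium sensitivity of cardiac thin filaments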
RTF Ca sens inh = cardiac RTF calcium sensitivity inhibitors, primary screen, biochemical, IANBD-TnC fluorescence, EC70 calcium. Troponin I, cardiac muscle (Homo sapiens) + Troponin T, cardiac muscle (Homo sapiens) + …. IANBD-labeled cardiac RTF, Ca2+ fluorescence. inhibition, % at 7.15 µM. 0.12% of 340,000 active;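 active = inhibition above the mean inhibition of all tested compounds plus 3 SD, cut at about 17% in these data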;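 note: assay run at fixed EC70 calcium of 1.6 mM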
CRFBP-R2 block = antagonists of CRF-BP/CRF-R2 complex, primary screen, cell-based, HEK293, calcium dye fluorescence, uHTS; CRF-induced calcium fluorescence; inhibition, % at 11.8 µM; 0.59% of 350,000 active; AID 588475, 2011;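 active = inhibition of the ligand-induced calcium signal above about 50% at the single tested concentration, limit read from the data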
ANO1 block = TMEM16A chloride channel inhibitors, primary screen, cell-based, HTS; Anoctamin-1 (Mus musculus), Q8BHY3; HEK293 TMEM16A/YFP iodide influx fluorescence, ionomycin; normalized B-score (activity score, 25-100; higher = stronger inhibition) at 10 µM; 1.2% of 310,000 active; AID 588511, 2011;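 active = ratio plate-corrected score three or more library SD toward inhibition, starting fluorescence score within five deviations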;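 note: score derived from kinetic fluorescence span divided by baseline fluorescence per well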
TMEM16A reconf = TMEM16A chloride channel inhibitors, confirmation, cell-based, re-confirmation | shares compounds with ANO1 block | HEK293 TMEM16A/YFP-H148Q, iodide quench fluorescence; ionomycin added to raise cell calcium | inhibition, % at 10 µM | 39% of 2,300 active | AID 652189, 2013;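 active = mean duplicate percent inhibition, scaled so buffer wells are 0 and the reference blocker 100, over three buffer SD above buffer mean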
TMEM16A Ca cntr = calcium mobilization in TMEM16A/YFP HEK293 cells, confirmation, counter-screen for TMEM16A inhibitor project | shares compounds with ANO1 block | Fluo4 calcium mobilization | calcium response (% of ionomycin), % at 10 µM | 2% of 2,300 active;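 active = duplicate-averaged calcium signal over 20% of the ionomycin maximum, relative to buffer baseline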;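 note: each well's signal is peak minus trough fluorescence divided by its pre-addition baseline; 0% = buffer wells and 100% = ionomycin wells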
YFP-HEK293 quench = iodide YFP quench changes in parental YFP-HEK293, counter-screen for TMEM16A inhibitor project, cell-based | shares compounds with ANO1 block | ionomycin | YFP ratio F(max-min)/F0 at 10 µM | 2,300 tested, under 10 active | AID 652233, 2013;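 active = yellow fluorescent protein signal ratio exceeding the buffer control mean by over 5 SD of those controls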;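 note: ratio is mean of duplicate wells from kinetic YFP trace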
ClC-1 inh = ClC-1 chloride channel inhibition, selectivity assay for TMEM16A inhibitor project, cell-based, voltage-dependent ClC-1; shares compounds with ANO1 block; CHO ClC-1-YFP, iodide influx fluorescence quench; iodide control reads 0, buffer control 100; ratio percent, % at 10 µM; 2,300 tested, under 10 active; AID 652236, 2013;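 active = duplicate-mean ratio percent above the mean of iodide-only control wells, which defines zero, plus 5 of their SD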;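 note: higher percent means stronger block of ClC-1 iodide influx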
* hit, by the source's call; i = inactive; nt = not tested or not shown. Compounds with a hit are over-represented: about 2.4% of the library has one in this group of screens.

SMILES	ANO1 activ	CRFR2-BP ag	RTF Ca sens act	RTF Ca sens inh	CRFBP-R2 block	ANO1 block	TMEM16A reconf	TMEM16A Ca cntr	YFP-HEK293 quench	ClC-1 inh
COC(=O)CCn1c(C)cc(C(=O)COc2ccccc2C(N)=O)c1C	i	5	3	-4	9	i	21%*	i	-1.2	-8
O=C(CCC(=O)c1ccccc1)NC1CCCN(Cc2ccccc2F)C1 (configuration not stated)	i	-4	2	1	0	i	nt	nt	nt	nt
CN(C)c1ccccc1C(=O)N1CCCC(C(=O)c2ccc3ccccc3c2)C1 (configuration not stated)	i	1	7	1	-9	100*	i	i	-1.2	-8
Cc1nc(C)c(-c2csc(Nc3ccc(F)cc3)n2)s1	i	-2	-2	9	-3	25*	21%*	i	-1	-6
CC1=C(C(N)=O)C(c2ccncc2)n2nc(-c3ccccc3Cl)nc2N1 (configuration not stated)	i	1	-1	-1	14	100*	i	i	-1	-2
Cc1cc(F)ccc1S(=O)(=O)Nc1ccccc1C(=O)Nc1ccccc1N1CCOCC1	i	4	-5	-1	13	25*	i	i	-1.1	-16
COc1ccccc1C/C(N)=N/OC(=O)COc1cc(C)cc(C)c1C	i	11	-5	4	-2	i	nt	nt	nt	nt
COc1ccc(S(=O)(=O)NCc2ccccn2)cc1C	nt	-1	nt	nt	4	nt	nt	nt	nt	nt
O=C(NCc1cccc(Cl)c1)c1cccc(OC2CCN(C(=O)C3CC3)CC2)c1	i	-1	-2	-2	0	100*	i	i	-1.1	-17
O=C(Nc1cccnc1)c1ccc(COc2ccccc2Br)o1	i	1	-3	-7	-6	i	nt	nt	nt	nt
Cc1cccc(NC(=O)/C(C#N)=C\c2cccnc2)c1	i	3	-5	2	-23	25*	28%*	i	-0.98	-12
Cc1oc(-c2ccc(Cl)cc2)nc1CN1CCCC(C(=O)N2CCN(C(=O)c3ccco3)CC2)C1 (configuration not stated)	i	-3	-1	-5	-2	25*	18%*	i	-0.98	-8
C/C(CC1CC2=C(CC1(C)C)C(C)(C)CCC2)=N\NC(N)=S (configuration not stated)	i	6	-23	-3	-45	25*	i	26%*	-1	-5
Cc1cc(C(=O)NNS(=O)(=O)c2cc(C(=O)O)ccc2Cl)c(C)n1-c1ccccc1	i	0	4	-5	11	nt	nt	nt	nt	nt
C=CCSc1nc2c(cc1C#N)CCC2	i	1	1	-5	18	i	nt	nt	nt	nt
O=C(NC(Cc1ccccc1)C(=O)NCc1ccccn1)c1ccco1 (configuration not stated)	i	1	0	1	6	25*	i	i	-1	-2
Cc1ccc(C(=O)c2c[nH]c(C(=O)NCc3cccnc3)c2)cc1	i	-1	-4	-1	3	i	nt	nt	nt	nt
O=C(Cn1c(=O)[nH]c2sc3c(c2c1=O)CCCC3)NCC1CCCO1 (configuration not stated)	i	0	6	9	-11	i	nt	nt	nt	nt
O=C(c1cccc(S(=O)(=O)Nc2ccc(F)cc2)c1)N1CCC1	i	-1	-3	1	2	nt	nt	nt	nt	nt
COc1ccc(CN2CC(C(=O)NCc3ccccn3)CC2=O)cc1 (configuration not stated)	i	4	5	-2	13	100*	i	i	-1.1	-20
Cc1ccccc1NC(=O)CCCSc1nc2ccccc2s1	i	2	4	-3	0	100*	i	i	-0.85	-12
COc1ccccc1-c1ccc(SCc2ccc(F)cc2)nn1	i	-3	-1	-4	36	100*	i	i	-0.99	-14
COc1ccc(CNC(=O)C2CCC(CNC(=O)[C@@H]3Cc4ccccc4CN3)CC2)cc1 (some centres not stated)	i	9	-3	-1	16	i	nt	nt	nt	nt
CC(=O)c1c(C)nn(CC(O)COc2ccc3c(c2)CCC3)c1C (configuration not stated)	i	-3	-4	-2	-9	25*	i	i	-1.1	-6
COC(=O)c1sc(NC(=O)c2cc(-c3ccccc3)nc3ccccc23)c(C#N)c1C	i	54*	1	-1	21	100*	42%*	i	-1	-22
SMILES	ANO1 activ	CRFR2-BP ag	RTF Ca sens act	RTF Ca sens inh	CRFBP-R2 block	ANO1 block	TMEM16A reconf	TMEM16A Ca cntr	YFP-HEK293 quench	ClC-1 inh
NC(=O)C1=C[C@@H](c2ccccc2)C[C@@H](OCc2ccc(CO)cc2)O1	i	0	3	-7	6	i	nt	nt	nt	nt
CC[n+]1ccccc1/C=C/c1ccc(N(C)C)cc1	i	8	15	-10	-9	nt	nt	nt	nt	nt
Cc1ccccc1/C=N\NC(=O)c1ccccc1-n1cccc1	i	0	5	2	6	i	nt	nt	nt	nt
CCOc1ccc(N(C)S(=O)(=O)c2cc(-c3cc(C)no3)ccc2C)cc1	i	0	-7	-10	6	100*	31%*	i	-0.92	-16
Nc1nonc1-n1nnc(C(=O)N/N=C/c2cc(Cl)ccc2O)c1CN1CCCCCC1	i	nt	3	-3	nt	i	nt	nt	nt	nt
CCCc1cc(=O)oc2cc(C)c(CN3CCCC3)c(O)c12	i	2	-7	2	3	i	i	i	-1.2	-12
O=C(CSc1nc2ccccc2o1)Nc1ccc(N2CCOCC2)c(Cl)c1	i	2	6	-1	-12	100*	24%*	i	-1	-20
Fc1ccc(C(c2nnnn2CCc2ccccc2)N2CCCc3ccccc32)cc1 (configuration not stated)	i	1	-8	5	3	i	nt	nt	nt	nt
O=S(=O)(NC1CC(NS(=O)(=O)OCC(Cl)(Cl)Cl)C2CCCCC12)OCC(Cl)(Cl)Cl (configuration not stated)	i	0	4	2	-16	25*	i	i	-1.3	-12
